# Measurements as given in PubChem BioAssay (Tox21).
# Values without a mark were called inactive. Records with an inconclusive call do not appear. Entries that show only a call come without a potency. Activity calls are given as the source filed them. Unless noted, calls follow the shape of the dose curve; as a rule, active = well fitted curve in the direction sought with a large enough effect in the repeat runs; inconclusive = weak or mixed curves; inactive = no such curve, though single readings can be large; an effect the other way counts as inactive or inconclusive.
# Experiments:
# [1] = qHTS assay to identify small molecule antagonists of the glucocorticoid receptor (GR) signaling pathway - cell viability counter screen (AID 720693); also: nearly all actives have a fitted effect of over 55% in size
# [2] = qHTS assay for identifying genotoxic compounds that show differential cytotoxicity against isogenic chicken DT40 cell lines with known DNA damage response pathways - wild type cell line (AID 743012); also: nearly all actives have a fitted effect of over 60% in size; also: potency is read from the fitted curve at half-maximal effect
# Outline: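 Viability by ATP luminescence (CellTiter-Glo, 30 min RT) after 40 h compound treatment at 37 C/5% CO2, using 300 parental DNA repair-proficient DT40 cells per well.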
# [3] = qHTS assay for identifying genotoxic compounds that show differential cytotoxicity against isogenic chicken DT40 cell lines with known DNA damage response pathways - Rad54/Ku70 mutant cell line (AID 743015); also: nearly all actives have a fitted effect of over 60% in size; also: potency is read from the fitted curve at half-maximal effect
# [4] = qHTS assay to identify small molecule antagonists of the androgen receptor (AR) signaling pathway - cell viability counter screen (AID 743033; also: nearly all actives have a fitted effect of over 45% in size)
# [5] = qHTS assay to identify small molecule antagonists of the androgen receptor (AR) signaling pathway using the MDA cell line - cell viability counter screen (AID 743041; also: nearly all actives have a fitted effect of over 45% in size)
# Outline: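 Viability read by CellTiter-Fluor fluorescence in the same wells as the antagonist screen, added after 15.5 h of a 16 h, 37C exposure. Human breast carcinoma MDA-kb2 AR-luc cells, compounds co-dosed with agonist R1881.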
# [6] = qHTS assay to identify small molecule antagonists of the thyroid receptor (TR) signaling pathway - cell viability counter screen (AID 743064); also: nearly all actives have a fitted effect of over 50% in size
# Outline: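 Rat GH3 pituitary tumor cells stably expressing two TR response elements driving luciferase were plated, rested 4 h, then dosed with library compounds and T3 (1 nM final). After 23.5 h at 37 °C, CellTiter-Fluor was added for 30 min and fluorescence recorded.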
# [7] = qHTS assay for identifying genotoxic compounds that show differential cytotoxicity against isogenic chicken DT40 cell lines with known DNA damage response pathways - Rev3 mutant cell line (AID 743014); also: nearly all actives have a fitted effect of over 55% in size; also: potency is read from the fitted curve at half-maximal effect
# [8] = molecular target: Androgen receptor (Homo sapiens) (UniProt P10275); assay: qHTS assay to identify small molecule antagonists of the androgen receptor (AR) signaling pathway (AID 743035; active = well fitted inhibition curve with a large enough effect in the signal ratio in the repeat runs, not every such curve was filed as active; the % refers to the signal ratio)
# Sequence of Androgen receptor (Homo sapiens) (P10275 whole entry, looked up): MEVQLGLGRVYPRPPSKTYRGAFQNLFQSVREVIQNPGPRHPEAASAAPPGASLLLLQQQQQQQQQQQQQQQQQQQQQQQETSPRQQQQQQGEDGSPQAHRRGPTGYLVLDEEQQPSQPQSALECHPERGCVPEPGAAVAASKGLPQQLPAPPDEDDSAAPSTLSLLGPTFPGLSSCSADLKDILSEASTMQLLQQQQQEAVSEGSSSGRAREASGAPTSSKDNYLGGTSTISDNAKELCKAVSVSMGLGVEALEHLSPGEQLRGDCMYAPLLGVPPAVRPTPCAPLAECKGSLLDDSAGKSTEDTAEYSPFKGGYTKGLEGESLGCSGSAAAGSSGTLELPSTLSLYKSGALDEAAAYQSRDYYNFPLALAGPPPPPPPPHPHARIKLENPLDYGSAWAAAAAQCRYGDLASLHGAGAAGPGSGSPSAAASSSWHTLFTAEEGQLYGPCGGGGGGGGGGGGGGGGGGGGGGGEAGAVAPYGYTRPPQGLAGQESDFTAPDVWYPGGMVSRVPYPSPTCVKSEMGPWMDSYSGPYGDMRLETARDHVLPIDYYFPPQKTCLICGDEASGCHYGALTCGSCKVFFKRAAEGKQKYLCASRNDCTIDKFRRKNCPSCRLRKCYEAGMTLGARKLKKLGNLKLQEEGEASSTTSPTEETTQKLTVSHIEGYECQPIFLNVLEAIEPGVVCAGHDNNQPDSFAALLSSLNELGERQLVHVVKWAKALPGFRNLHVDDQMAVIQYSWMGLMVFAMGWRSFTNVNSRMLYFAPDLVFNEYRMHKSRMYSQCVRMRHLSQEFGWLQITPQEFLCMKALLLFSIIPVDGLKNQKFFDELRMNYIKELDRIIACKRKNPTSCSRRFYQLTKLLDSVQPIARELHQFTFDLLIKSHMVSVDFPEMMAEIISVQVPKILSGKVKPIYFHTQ
# Outline: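 Antagonist mode: AR-bla HEK293 cells co-treated with test compounds and agonist R1881 for 16 h at 37C, 5% CO2. Beta-lactamase activity read as FRET fluorescence after 2 h room-temperature substrate loading.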
# [9] = molecular target: Androgen receptor (Homo sapiens) (UniProt P10275); assay: qHTS assay to identify small molecule agonists of the androgen receptor (AR) signaling pathway using the MDA cell line (AID 743040; also: nearly all actives have a fitted effect of over 20% in size)
# Outline: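 Luciferase agonist assay: 16 h compound exposure at 37C without CO2 in MDA-kb2 AR-luc cells, whose MMTV promoter responds to both AR and GR. Luminescence measured after 30 min room-temperature incubation with ONE-Glo.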
# [10] = molecular target: Androgen receptor (Homo sapiens) (UniProt P10275); assay: qHTS assay to identify small molecule antagonists of the androgen receptor (AR) signaling pathway using the MDA cell line (AID 743042; also: nearly all actives have a fitted effect of over 55% in size)
# Outline: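 Antagonist mode: compounds plus R1881 agonist added to MDA-kb2 AR-luc cells, incubated 16 h at 37C. Luciferase reporter luminescence quantified, with multiplexed CellTiter-Fluor readout for cell viability.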
smiles,measurement,setting,value
CC(C)(C)NCCO,Potency,[1],inactive
same,Potency,[2],inactive
same,Potency,[3],inactive
same,outcome,[4],inactive
same,outcome,[5],inactive
same,Potency,[6],inactive
FC(F)(F)/C(=N\OCC1OCCO1)c1ccc(Cl)cc1,Potency,[1],inactive
same,Potency,[2],inactive
same,Potency,[3],inactive
same,outcome,[4],inactive
same,Potency,[6],inactive
C=CCCCCCCCCCCC,"viability change, negative = cytotoxic",[1],4.18% [at 7.04 µM]
same,"activity, negative = cytotoxicity",[7],4.5% [at 8.53 µM]
same,"activity change, negative = cytotoxicity",[3],-12.6% [at 8.55 µM]
same,"activity change, negative = cytotoxicity",[4],-0.32% [at 7.04 µM]
same,"activity change, negative = inhibition",[8],-3.92% [at 7.04 µM]
same,activity change,[9],4.86% [at 8.47 µM]
same,"viability change, negative = cytotoxic",[5],-1.53% [at 8.47 µM]
same,"activity change, negative = inhibition",[10],17.6% [at 8.47 µM]
same,"activity change, negative = cytotoxic",[6],-6.91% [at 8.44 µM]
CCCCCC1CCCC(=O)O1 (stereo not given),Potency,[1],inactive
same,Potency,[7],inactive
same,Potency,[3],inactive
same,outcome,[4],inactive
same,outcome,[5],inactive
CCC(CO)CO,Potency,[1],inactive
same,Potency,[2],inactive
same,Potency,[3],inactive
same,outcome,[4],inactive
same,outcome,[5],inactive
same,Potency,[6],inactive
O=C1OC(=O)c2cc(Oc3ccc4c(c3)C(=O)OC4=O)ccc21,Potency,[1],inactive
same,Potency,[7],inactive
same,Potency,[3],inactive
same,outcome,[4],inactive
same,Potency,[8],inactive
same,outcome,[9],inactive
same,outcome,[10],inactive
Nc1cc(C(=O)O)ccc1Cl,Potency,[1],inactive
same,Potency,[7],inactive
same,Potency,[3],inactive
same,outcome,[4],inactive
same,Potency,[8],inactive
same,outcome,[9],inactive
same,outcome,[5],inactive
same,outcome,[10],inactive
same,Potency,[6],inactive
Nc1ccc(S(=O)(=O)NC(=O)c2ccccc2)cc1,Potency,[1],inactive
same,Potency,[2],inactive
same,Potency,[3],inactive
same,outcome,[4],inactive
same,outcome,[5],inactive
same,Potency,[6],inactive
CCC(=O)OCCC(C)CCC=C(C)C (stereo not given),Potency,[1],inactive
same,Potency,[2],inactive
same,outcome,[4],inactive
same,outcome,[5],inactive
same,Potency,[6],inactive
C[Si]1(C)N[Si](C)(C)N[Si](C)(C)N1,Potency,[1],inactive
same,Potency,[2],inactive
same,Potency,[3],inactive
same,outcome,[4],inactive
same,outcome,[5],inactive
same,Potency,[6],inactive
COCC(=O)Nc1c(I)c(C(=O)NCC(O)CO)c(I)c(C(=O)N(C)CC(O)CO)c1I (stereo not given),Potency,[1],inactive
same,Potency,[7],inactive
same,Potency,[3],inactive
same,outcome,[4],inactive
same,Potency,[8],inactive
same,outcome,[9],inactive
same,outcome,[5],inactive
same,outcome,[10],inactive
same,Potency,[6],inactive
CCN(CCO)c1cccc(C)c1,Potency,[1],inactive
same,Potency,[2],inactive
same,outcome,[4],inactive
same,outcome,[5],inactive
same,Potency,[6],inactive
O=C(Nc1cccc(C2=NCCN2)c1)Nc1cccc(C2=NCCN2)c1,Potency,[1],inactive
same,Potency,[2],11.9 µM (active)
same,Potency,[3],18.8 µM (active)
same,outcome,[4],inactive
same,outcome,[5],inactive
same,Potency,[6],inactive
CC1=CC[C@H](CC=O)C1(C)C,Potency,[1],inactive
same,Potency,[2],inactive
same,Potency,[3],inactive
same,outcome,[4],inactive
same,outcome,[5],inactive
same,Potency,[6],inactive
CCCCCCCCCCCCCC(=O)OC,Potency,[1],inactive
same,Potency,[2],inactive
same,Potency,[8],inactive
same,outcome,[9],inactive
same,outcome,[5],inactive
same,outcome,[10],inactive
same,Potency,[6],inactive
Cc1ncc([N+](=O)[O-])n1CC(O)CCl (stereo not given),Potency,[1],inactive
same,Potency,[7],inactive
same,Potency,[3],inactive
same,outcome,[4],inactive
same,Potency,[8],inactive
same,outcome,[9],inactive
same,outcome,[5],inactive
same,outcome,[10],inactive
same,Potency,[6],inactive
NS(=O)(=O)c1cc2c(cc1Cl)NC(C(Cl)Cl)NS2(=O)=O (stereo not given),Potency,[1],inactive
same,Potency,[2],inactive
same,Potency,[3],inactive
same,outcome,[5],inactive
same,Potency,[6],inactive
CNC(=O)NC,Potency,[1],inactive
same,Potency,[7],inactive
same,Potency,[3],inactive
same,outcome,[4],inactive
same,Potency,[8],inactive
same,outcome,[9],inactive
same,outcome,[5],inactive
same,outcome,[10],inactive
same,Potency,[6],inactive
O=S1(=O)CCCC1,Potency,[1],inactive
same,Potency,[2],inactive
same,Potency,[3],inactive
same,outcome,[4],inactive
same,outcome,[5],inactive
same,Potency,[6],inactive
CCCCCCCCOC(C)=O,Potency,[1],inactive
same,Potency,[2],inactive
same,Potency,[3],inactive
same,outcome,[4],inactive
same,outcome,[5],inactive
same,Potency,[6],inactive
CCNC(=O)NCCCOc1cccc(CN2CCCCC2)c1,Potency,[1],inactive
same,Potency,[7],inactive
same,Potency,[3],inactive
same,outcome,[4],inactive
same,outcome,[5],inactive
same,Potency,[6],inactive
CCCO,Potency,[1],inactive
same,Potency,[7],inactive
same,Potency,[3],inactive
same,outcome,[4],inactive
same,outcome,[5],inactive
same,Potency,[6],inactive
OC[C@@H](O)[C@H](O)[C@@H](O)[C@@H](O)CO,Potency,[1],inactive
same,Potency,[7],inactive
same,Potency,[3],inactive
same,outcome,[4],inactive
same,outcome,[5],inactive
same,Potency,[6],inactive
CC(=O)/C=C/c1ccco1,Potency,[1],inactive
same,Potency,[7],inactive
same,Potency,[3],inactive
same,outcome,[4],inactive
same,Potency,[6],inactive
C=C(C)C(=O)OCCCCCCOC(=O)C(=C)C,Potency,[1],inactive
same,Potency,[7],inactive
same,Potency,[3],inactive
same,outcome,[4],inactive
same,outcome,[5],inactive
same,Potency,[6],inactive
CCCCOC(=O)C(C)OC(=O)CCC (stereo not given),Potency,[1],inactive
same,Potency,[7],inactive
same,Potency,[3],inactive
same,outcome,[4],inactive
same,outcome,[5],inactive
same,Potency,[6],inactive
CCCCCCCCCCCCOC(C)=O,Potency,[1],inactive
same,Potency,[7],inactive
same,Potency,[3],inactive
same,outcome,[4],inactive
same,outcome,[5],inactive
same,Potency,[6],inactive
C[CH2][Ge]([Cl])([CH2]C)[CH2]C,Potency,[1],inactive
same,Potency,[7],inactive
same,Potency,[3],inactive
same,outcome,[4],inactive
same,outcome,[5],inactive
C=CCOCC(CO)(COCC=C)COCC=C,Potency,[1],inactive
same,Potency,[7],inactive
same,Potency,[3],inactive
same,outcome,[4],inactive
same,outcome,[5],inactive
same,Potency,[6],inactive
C=C[Si](C)(C)O[Si](C)(C)C=C,Potency,[1],inactive
same,Potency,[7],inactive
same,Potency,[3],inactive
same,outcome,[4],inactive
same,outcome,[5],inactive
same,Potency,[6],inactive
O=C(c1ccc2c(c1)C(=O)OC2=O)c1ccc2c(c1)C(=O)OC2=O,Potency,[1],inactive
same,Potency,[7],inactive
same,Potency,[3],inactive
same,outcome,[4],inactive
same,outcome,[5],inactive
same,Potency,[6],inactive
CCCCOC(=O)[C@@H](C)Oc1ccc(Oc2ccc(C(F)(F)F)cn2)cc1,Potency,[1],inactive
same,Potency,[7],inactive
same,Potency,[3],inactive
same,outcome,[4],inactive
same,outcome,[5],inactive
same,Potency,[6],inactive
O=c1[nH]c(=O)c2[nH]c(=O)[nH]c2[nH]1,Potency,[1],inactive
same,Potency,[7],inactive
same,Potency,[3],inactive
same,outcome,[4],inactive
same,outcome,[5],inactive
same,Potency,[6],inactive
CO/N=C(/C(=O)N[C@@H]1C(=O)N2C(C(=O)O)=C(Cn3nnc(C)n3)CS[C@H]12)c1csc(N)n1,Potency,[1],inactive
same,Potency,[7],inactive
same,Potency,[3],inactive
same,outcome,[4],inactive
same,outcome,[5],inactive
same,Potency,[6],inactive
CC(=O)OCCCc1ccccc1,Potency,[1],inactive
same,Potency,[7],inactive
same,Potency,[3],inactive
same,outcome,[4],inactive
same,outcome,[5],inactive
same,Potency,[6],inactive
C=C(C)C(=O)OC,Potency,[1],inactive
same,Potency,[7],inactive
same,Potency,[3],inactive
same,outcome,[4],inactive
same,outcome,[5],inactive
same,Potency,[6],inactive
O=C(O)c1c(Cl)ccc(Cl)c1Cl,Potency,[1],inactive
same,Potency,[7],inactive
same,Potency,[3],inactive
same,outcome,[4],inactive
same,outcome,[5],inactive
same,Potency,[6],inactive
COC(/C=C(\C)CCC=C(C)C)OC,Potency,[1],inactive
same,Potency,[7],inactive
same,Potency,[3],inactive
same,outcome,[4],inactive
same,Potency,[6],inactive
CCOC(=O)CCc1ccccc1,Potency,[1],inactive
same,Potency,[7],inactive
same,Potency,[3],inactive
same,outcome,[4],inactive
same,outcome,[5],inactive
same,Potency,[6],inactive
NC(Cc1c[nH]c2ccccc12)C(=O)O (stereo not given),Potency,[1],inactive
same,Potency,[7],inactive
same,Potency,[3],inactive
same,outcome,[4],inactive
same,outcome,[5],inactive
C=C(C)C(=O)OC1CC(C)CC(C)(C)C1 (stereo not given),Potency,[1],inactive
same,Potency,[7],inactive
same,Potency,[3],inactive
same,outcome,[4],inactive
same,outcome,[5],inactive
same,Potency,[6],inactive
CC(C)CCC(=O)CCC(C)C,Potency,[1],inactive
same,Potency,[7],68.6 µM (active)
same,Potency,[3],61.1 µM (active)
same,outcome,[4],inactive
same,outcome,[5],inactive
same,Potency,[6],inactive
